Source: PubChem (National Center for Advancing Translational Sciences (NCATS))
This is a sample that favours compounds with a hit; in the whole collection about 11% have one here.
IMPase inh: IMPase inhibition in cells; AID 901; 120,000 tested, under 10 active; CHO-M1 cells, IP1 accumulation, HTRF TR-FRET ratio; P97697; inhibition (IP1 accumulation), % at 46.1 µM; active = well fitted curve in the direction sought with a large enough effect in the signal ratio, not every such curve was filed as active; inconclusive = small, poorly fitted or top-dose-only effect, or a change in a side signal; inactive = no such curve, though single readings can be large or run the other way; the % refers to the signal ratio;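 note: cells stimulated with carbachol in lithium chloride buffer; plate controls were DMSO basal wells for no effect and reference inhibitor wells for full effect; higher means more IMPase inhibition seen as more IP1 and lower FRET ratio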
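CHO-M1 cells (CHO stably expressing M1 receptor), compound up to 46 uM final, stimulated with carbachol (50 uM as added) in buffer with 50mM LiCl, pH 7.4, 30 min at 37C. Cytosolic IP1 read by TR-FRET; AC50 from Hill fits.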
HPGD inh: blocks human HPGD enzyme activity. purified HPGD, NADH fluorescence kinetic, PGE2 substrate. Potency, µM, inactives show at the highest dose activity change, negative = inhibition, usual class: inhibitors. 150,000 tested, 4.3% active; note: potency is the fitted concentration of half-maximal effect
Target sequence (P15428 whole entry, looked up): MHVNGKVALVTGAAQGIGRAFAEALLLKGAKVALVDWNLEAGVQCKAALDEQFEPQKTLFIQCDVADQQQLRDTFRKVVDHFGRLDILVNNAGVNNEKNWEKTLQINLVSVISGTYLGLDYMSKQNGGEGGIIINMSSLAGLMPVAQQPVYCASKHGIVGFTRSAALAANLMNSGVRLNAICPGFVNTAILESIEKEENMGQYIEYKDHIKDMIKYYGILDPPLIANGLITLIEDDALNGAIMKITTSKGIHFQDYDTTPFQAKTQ
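NADH formation kinetics: reaction with 30 uM PGE2 and 1 mM NAD+ (final), 20 nM enzyme, Tris-HCl pH 8 with Tween 20, after 15 min compound preincubation at room temperature. Fluorescence change, last versus first of five reads.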
PNC inhibitor: blocks assembly of the perinucleolar compartment | 140,000 tested, 3.1% active | PC3M PTB-GFP, PNC prevalence imaging, 16 h; stronger effect = lower value | activity change (PNC), negative = inhibition, % at 10 µM;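 active = readout at or below -70, meaning at least 70% loss of cells showing the perinucleolar compartment, a nuclear body marking cancer cells; inconclusive = readout between -30 and a set limit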;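 note: plate controls were DMSO wells for no effect and camptothecin positive control wells for full effect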
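Read-out is percentage of cells bearing a perinucleolar compartment, from automated 20x imaging of fixed, Hoechst-stained PC3M PTB-GFP cells. Cells were seeded 4 h, then exposed 16 h to compound (23 nl of library stock) in duplicate plates.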
ALDH1A1 inh: ALDH1A1 (human) enzyme inhibition | P00352 | Purified ALDH1A1, NADH fluorescence, propionaldehyde substrate | Potency, µM (series often up to 75.3 µM), inactives show at the highest dose activity, negative = inhibition, usual class: inhibitors | 220,000 tested, 7.3% active | AID 1030;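 note: potency is the fitted concentration of half-maximal effect; plate controls were no enzyme wells and a reference inhibitor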
Target sequence (P00352 whole entry, looked up): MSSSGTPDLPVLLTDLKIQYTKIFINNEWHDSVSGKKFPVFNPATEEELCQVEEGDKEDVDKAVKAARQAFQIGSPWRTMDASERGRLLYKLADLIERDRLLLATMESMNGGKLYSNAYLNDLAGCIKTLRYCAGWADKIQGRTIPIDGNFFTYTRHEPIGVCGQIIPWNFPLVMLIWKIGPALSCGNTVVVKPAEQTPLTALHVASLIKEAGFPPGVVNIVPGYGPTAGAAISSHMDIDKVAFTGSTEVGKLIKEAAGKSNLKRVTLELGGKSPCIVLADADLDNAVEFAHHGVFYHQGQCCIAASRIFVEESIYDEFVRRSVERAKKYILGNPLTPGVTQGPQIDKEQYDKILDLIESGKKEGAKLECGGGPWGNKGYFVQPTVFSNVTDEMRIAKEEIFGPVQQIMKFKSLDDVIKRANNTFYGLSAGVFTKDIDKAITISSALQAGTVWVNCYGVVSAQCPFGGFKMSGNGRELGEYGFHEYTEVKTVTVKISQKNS
IMPase Li cell: membrane-permeable IMPase blocker, potentiated with lithium. Potency, µM (series often up to 59.4 µM), for inactives: at the highest dose activity, negative = IMPase inhibition, usual class: inhibitors. AID 1457. 210,000 tested, 0.35% active. CHO-M1 cells, IP1 TR-FRET (IP-One), carbachol + lithium; active = well fitted inhibition curve with a large enough effect; inconclusive = small, poorly fitted or top-dose-only effect; inactive = no such curve, though single readings can be large or run the other way;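 note: IP1 builds up when IMPase is blocked and the TR-FRET signal falls; potency is the fitted concentration of half-maximal effect; plate controls were basal vehicle for no effect and high inhibitor control for full effect; nearly all actives have a fitted effect of over 50% in size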
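Lithium-sensitised IP1 accumulation assay; M1-expressing CHO cells treated 30 min at 37C with compound. Competitive antibody detection by time-resolved FRET followed a 10 min room-temperature lysis step.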
* hit, by the source's call; u = inconclusive; x = no result shown; [ ] = dose if it differs, or a comment. Unless noted, calls come from the whole dose curve; as a rule, active = well fitted inhibition curve with a large enough effect (not every such curve was filed as active); inconclusive = small, poorly fitted or top-dose-only effect, or another doubt; inactive = no such curve, though single readings can be large or run the other way. Unless noted, % is set by controls: 0 for no effect and ±100 for the full control effect.

SMILES | IMPase inh | HPGD inh | PNC inhibitor | ALDH1A1 inh | IMPase Li cell
COCCn1c(=O)cnc2cnc(Nc3cccc(OC)c3)nc21 | x | x | x | 11% | 5%
N#Cc1c(-c2ccccc2)ccnc1Oc1ccccc1 | 0 | -29% | -96* | u | 7%[38.3 µM]
CCOC(=O)c1c(CC(C)C)csc1NC(=O)C(C)C | 5 | 1% | -17 | -6% | 25%[38.3 µM]
CCCCOC(=O)n1c(=S)oc2cc(Cl)ccc21 | -8 | -22% | 69 | u | -3%[38.3 µM]
CCCCCn1c(N2CCN(c3cccc(Cl)c3)CC2)nc2c1c(=O)[nH]c(=O)n2C | 6 | -4% | 23 | -14% | 25%[38.3 µM]
O=C(CCCN1C(=O)CSc2ncccc21)N1CCN(Cc2ccccc2)CC1 | 17 | -3% | -17 | 22µM* | 25%[38.3 µM]
COC(=O)C(Cc1ccccc1)NC(=O)c1cccc(S(=O)(=O)N(C)C)c1 (configuration not stated) | x | x | x | u | 2%
CC1CCN(C(=O)CN2C(=O)C(=O)c3ccccc32)CC1 | 2 | -7% | -21 | 0.35µM* | -1%[38.3 µM]
COCCCn1c(SCc2ccccc2)nc2cc(OC)c(OC)cc2c1=N | 6 | -29% | 29 | u | 11%[38.3 µM]
CCCCCCCC1=Cc2ccccc2C(C(C(=O)OC)C(=O)OC)N1C(=O)OC (configuration not stated) | x | -10% | x | 14%[13.5 µM] | 9%
CCOC(=O)C1=C(C)N=C2c3ccccc3C(=O)C2C1c1ccc(Cl)cc1 (configuration not stated) | 11 | -6% | -30 | -9% | 20%[38.3 µM]
Clc1ccc(Cn2ncc3c(NCc4ccco4)ncnc32)c(Cl)c1 | 19 | 28µM* | 40 | u | 29%[38.3 µM]
COc1ccc(NC(=O)CN2C(=O)CSC(C)C2=O)cc1 (configuration not stated) | x | x | x | 9% | 5%
COc1cc(C(=O)CCN2CCC(c3ccccc3)C2)cc(OC)c1OC (configuration not stated) | x | -4% | 39 | 0.04µM* | 5%
CCOC(=O)c1c(C)c(C(=O)Nc2ccc3c(c2)OCCO3)c(C)n1CC | 14 | -11% | -22 | -8% | -3%[38.3 µM]
Cc1ncoc1C(=O)N1CCCC(C(=O)c2ccc(Oc3ccccc3)cc2)C1 (configuration not stated) | x | x | x | 2.8µM* | 21%
O=C(CSc1n[nH]c(-c2ccccc2)n1)NC(=O)NCc1ccco1 | -10 | 14µM* | 38 | -6% | -7%[38.3 µM]
Cc1cccc(C(=O)Nc2scc(CC(C)C)c2C(=O)O)c1 | x | 16µM* | -98* | u | 5%
COc1ccc(C2C(C(=O)c3ccc(C)o3)=C(O)C(=O)N2c2cc(C)on2)cc1OC (configuration not stated) | u | -18% | 0 | -1% | 10µM*
COc1cccc(/C=N/N2C(=O)CSC2=S)c1O | x | 25µM* | u | 7.1µM* | 23%
Cc1c(N=Cc2nc3ccccc3n2C)c(=O)n(-c2ccccc2)n1C | 5 | -6% | 21 | 7% | 11%[38.3 µM]
COc1ccc(C(=O)N2CCC3(CCN(Cc4ccccc4OC)CC3)CC2)cc1 | x | -5% | x | 9% | 26%
COc1ccccc1C(=O)NC1CCN(C(=S)NCCc2ccccc2)CC1 | x | x | x | 6% | 0%
Nc1ccnc(Oc2ccc(F)cc2)c1 | x | -12% | 1 | 4% | 0%
NNC(=O)CN1CCN(c2ncc(C(F)(F)F)cc2Cl)CC1 | x | x | x | u | -12%
SMILES | IMPase inh | HPGD inh | PNC inhibitor | ALDH1A1 inh | IMPase Li cell
O=C(Nc1cc(C(F)(F)F)ccc1Cl)C(Sc1nnc(-c2cccs2)o1)c1ccccc1 (configuration not stated) | -2 | x | 91 | 1µM* | x
Cc1c(Cl)cccc1NS(=O)(=O)c1ccc2c(c1)C1C=CCC1C(c1ccc(C(=O)O)cc1)N2 (configuration not stated) | x | x | x | 13µM* | 4%
COc1ccc(OCc2n[nH]c(=S)o2)cc1 | 4 | u | u | 10µM* | 30%[38.3 µM]
CCN1C(=O)CC(N2CCN(c3ccc(C(=O)c4ccccc4)cc3)CC2)C1=O (configuration not stated) | 4 | 22µM* | 8 | u | -7%[38.3 µM]
Cc1ccc(S(=O)(=O)/N=C2/C=C(Sc3ncn[nH]3)C(=O)c3ccccc32)cc1 | x | 0.89µM* | -22 | 13µM* | 28%
O=C(NC(=S)NNC(=O)[C@H]1C[C@@H]1c1ccccc1)c1cccc(F)c1 | x | x | x | 22µM* | x
CCN(CC)C(=O)CSc1nc2ccc(NC(=O)CSc3nccn3C)cc2s1 | u | 32µM* | u | u | 8%
CC1CC2=C(NC(=S)NC2c2ccc(F)cc2)/C(=C/c2ccc(F)cc2)C1 (configuration not stated) | -6 | -28% | 75 | 3.5µM* | -14%[38.3 µM]
Cc1c(N=C2NC(=O)/C(=C/c3ccc(O)cc3)S2)c(=O)n(-c2ccccc2)n1C | x | -23% | u | 0% | 3%
Cc1cc(S(=O)(=O)N2CCCC2)ccc1OCC(=O)NCc1ccco1 | -1 | u | -18 | 10µM* | 28%[38.3 µM]
COc1ccc(CCn2c(N3CCN(C)CC3)nc3c2c(=O)[nH]c(=O)n3C)cc1 | 1 | -10% | -3 | -4% | 16%[38.3 µM]
Cc1ccccc1NC(=S)NNc1ncc(C(F)(F)F)cc1Cl | 0 | -13% | -6 | 10µM* | 12%[38.3 µM]
COc1ccc2c(c1)C(=O)[C@@H](OC(=O)Nc1ccc(C)c(Br)c1)[C@H](c1ccc(OC)c(Br)c1)O2 | x | -12% | x | 2% | 5%
CCC1=NN(C(=O)CCc2ccc3c(c2)OCO3)C(O)(C(F)(F)F)C1 (configuration not stated) | x | x | x | 15% | 3%
Nc1ncnc(Sc2ccc(Cl)cc2)c1[N+](=O)[O-] | x | -5% | -103* | 4% | -4%
CCC(=O)c1ccc(N2CCN(C(=O)c3ccccc3)CC2)c(F)c1 | x | x | x | -2% | 5%
CCOc1ccc(C2C(C#N)=C(N)SC(N)=C2C#N)c(OCC)c1 | u | -26% | -1 | 18µM* | u
COc1ccc2c(=O)c3c(=O)n(Cc4ccco4)c(-c4cc(OC)c(OC)c(OC)c4)nc3oc2c1 | -9 | -24% | -15 | -8% | 7%
O=C(CN(Cc1ccccc1)S(=O)(=O)c1ccccc1)N1CCOCC1 | 1 | 0% | -101* | -2% | -1%[38.3 µM]
Cc1cccc(C)c1Nc1c(-c2ccc(Cl)s2)nc2ncccn12 | -15 | x | x | x | x
CCn1c(SCc2cccc(F)c2)nc2c(c1=O)SCC2 | x | x | x | 14µM* | 11%
COc1cccc(CN(CC2CCCO2)C(=O)c2cc3ccccc3oc2=O)c1 (configuration not stated) | x | x | x | 16µM* | 17%
CCS(=O)(=O)c1nc(S(=O)(=O)c2ccc(C)cc2)c(NCc2ccccn2)s1 | x | x | x | u | 7%
CCOC(=O)[C@@H](O)Cc1cnc2ccccc2n1 | x | 0% | x | -14%[13.5 µM] | 4%
Cc1ccc(C(=O)CN2/C(=C(\O)c3ccccc3)C(=O)c3ccccc3S2(=O)=O)c(C)c1 | -3 | -22% | 17 | 2.8µM* | 8%[38.3 µM]
COC(=O)c1ccc(CSc2nnc(-c3ccncc3)n2Cc2ccccc2)o1 | 17 | x | -3 | 25µM* | x
COc1nn(C(C)C(=O)N2N=C(C(F)F)CC2(O)C(F)F)cc1[N+](=O)[O-] (configuration not stated) | 1 | -10% | u | -8% | 4%
CC(NC(=O)/C(C#N)=C/c1cn[nH]c1-c1ccccc1)c1ccccc1 (configuration not stated) | 1 | 14µM* | 25 | 7.9µM* | 8%[38.3 µM]
CCOC(=O)CSc1ccc(S(=O)(=O)N2CCCCC2)cc1[N+](=O)[O-] | x | -7% | 9 | -11% | 4%
Cc1cccc(S(=O)(=O)Nc2nc3ccccc3nc2NCc2ccc3c(c2)OCO3)c1 | x | -15% | 29 | -2% | 4%
